Each structure is given as a SMILES string. Inconclusive results are not listed. Calls of active or inactive are those of the source. The call rests on the fitted dose curve; in most records, active means well fitted cell-killing curve with a large enough effect; inconclusive means small, poorly fitted or top-dose-only effect, or effect the other way; inactive means no such curve, though single readings can be large or run the other way. *1 amine or outer side, *2 acyl side, *3 side chain or, on linkers, in order; H or OH if unused. Where a SMILES comes first, the peptide text is derived from it. Bridges are numbered along the chain shown (N, C = ends). Roman numbers before positions name the chains, in order. [ ]: non-standard residue; d: D form. Actinocin(9to1) = Cc1c2oc3c(C)ccc(C(=O)[*:1])c3nc-2c(C(=O)[*:2])c(N)c1=O; NMeV = CN[C@H](C(=O)O)C(C)C; Sar = CNCC(=O)O
On the % scale 0 is the no-effect control and ±100 the full control effect; potency means the concentration at half of the fitted maximal effect.

The assay concerns JEG-3. The experiment in a line: Confirmatory qHTS for gynecologic anti-cancer compounds from libraries of approved drugs and bioactive compounds. Further: nearly all actives have a fitted effect of over 55% in size. The settings on record: gynecologic cancer cell panel viability, ATPlite luminescence, 48 h; series mostly up to 57.6 µM; activity change, negative = viability loss: at the top concentration. The essentials:
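1,000 cells/well; 16 h pre-incubation 37 C, 5% CO2; pin-transferred cpd in DMSO, 11 conc (1:3), 57.5 uM–0.977 nM; 48 h; ATPlite, 15 min RT; luminescence → IC50.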
Take `Cn1cc(-c2ccc3ncc(Cc4ccc5ncccc5c4)n3n2)cn1`: the “activity change, negative = viability loss” value is -24.8% (inactive).
As for `Nc1nc(Cl)nc2c1ncn2C1OC(CO)C(O)C1F` (configuration not stated), the Potency is 2.17 µM (active).
With `O=C(NOC[C@H](O)CO)c1ccc(F)c(F)c1Nc1ccc(I)cc1F`, the “activity change, negative = viability loss” value was -5.57% (inactive).
Turning to `CC[C@@]1(O)C(=O)OCc2c1cc1n(c2=O)Cc2c-1nc1ccccc1c2/C=N/OC(C)(C)C`, the Potency was 0.0217 µM (active).
In the case of `OCc1ccc(-c2ccc(-c3ccc(CO)s3)o2)s1`, the “activity change, negative = viability loss” value is -21.6% [at 19.5 µM] (inactive).
Regarding `CC(C)Nc1cc(-c2c[nH]c(C(=O)N[C@H](CO)c3cccc(Cl)c3)c2)c(Cl)cn1`, the Potency is 27.3 µM (active).
Still for that read-out and setting: to `CC(C)c1nn(-c2c(Cl)cccc2Cl)c2nc(Cc3ccc(OCCO)cc3)[nH]c(=O)c12` belongs 0.0685 µM (active); to `Cc1csc(NC(=O)c2sc3nc4c(c(C(F)(F)F)c3c2N)CCC4)n1`, 13.7 µM (active).
Take `COc1ccc(-c2ccc3c(N4CCOCC4C)nc(N4CCOCC4C)nc3n2)cc1CO` (configuration not stated): the “activity change, negative = viability loss” value is -1.03% (inactive).
As to `CCCCc1nc2cc(/C=C/C(=O)NO)ccc2n1CCN(CC)CC`, the Potency is 1.53 µM (active).
The same measure, in the same setting: the same measure for `Cc1nc(N)sc1-c1ccnc(Nc2ccc(N3CCOCC3)cc2)n1`: 13.7 µM (active).
Still for that read-out and setting: to `CC(C)n1nc(-c2cc3cc(O)ccc3[nH]2)c2c(N)ncnc21` belongs 17.2 µM (active); to `CCC1C(=O)N(C)c2cnc(Nc3ccc(C(=O)NC4CCC(N5CCN(CC6CC6)CC5)CC4)cc3OC)nc2N1C(C)C` (configuration not stated), 0.0611 µM (active).
For the compound `C[C@]12CCC(=O)C=C1CC[C@@H]1[C@@H]2[C@@H](O)C[C@@]2(C)[C@H]1CC[C@]2(O)C(=O)CO`, the “activity change, negative = viability loss” value was 15.1% (inactive).
On to `CC1=C(/C=C/C(C)=C/C=C/C(C)=C/C(=O)Nc2ccc(O)cc2)C(C)(C)CCC1`, for which the Potency is 21.7 µM (active).
Same read-out and setting: to `COc1ccc2cc3[n+](cc2c1OC)CCc1cc2c(cc1-3)OCO2` belongs 3.85 µM (active); to `CC(C)(C)C(=O)OCOP(=O)(COCCn1cnc2c(N)ncnc21)OCOC(=O)C(C)(C)C`, 2.43 µM (active).
Same read-out and setting: to `CC(=O)NCC(=O)N1C2CCC1c1cc(Nc3ncc(C(F)(F)F)c(NC4CCC4)n3)ccc12` (configuration not stated) belongs 19.3 µM (active).
Regarding `CC[C@H](Nc1ncnc2nc[nH]c12)c1nc2cccc(F)c2c(=O)n1-c1ccccc1`, the activity change, negative = viability loss is -0.887% [at 10.6 µM] (inactive).
Take `O=C(c1ccc(F)c(F)c1Nc1ccc(I)cc1F)N1CC(O)([C@@H]2CCCCN2)C1`: the Potency was 24.3 µM (active).
On the same count and under the same terms, the same measure for `Cc1cc(C2CCCCC2)n(O)c(=O)c1`: 11.1 µM (active).
As for `O=C1c2c(O)ccc(O)c2C(=O)c2c(NCCNCCO)ccc(NCCNCCO)c21`, the Potency was 2.43 µM (active).
Regarding `COc1cccc2c1C(=O)c1c(O)c3c(c(O)c1C2=O)C[C@@](O)(C(=O)CO)C[C@@H]3O[C@H]1C[C@H](N)[C@H](O[C@@H]2CCCCO2)[C@H](C)O1`, the Potency was 13.7 µM (active).
As to `CCC1=CC2CN(C1)Cc1c([nH]c3ccccc13)[C@@](C(=O)OC)(c1cc3c(cc1OC)N(C)[C@H]1[C@@](O)(C(=O)OC)[C@H](OC(C)=O)[C@]4(CC)C=CCN5CC[C@]31[C@@H]54)C2` (some centres not stated), the Potency is 0.0943 µM (active).
For `Cc1nc(N)nc(N)c1-c1ccc(Cl)c(Cl)c1`, the Potency was 17.2 µM (active).
Take `Nc1ccn([C@@H]2O[C@H](CO)[C@@H](O)C2(F)F)c(=O)n1`: the “activity change, negative = viability loss” value was -23.6% (inactive).
Regarding `CC1=C(CO)C(=O)O[C@@H]([C@@H](C)[C@H]2CC[C@H]3[C@@H]4C[C@H]5O[C@]56[C@@H](O)C=CC(=O)[C@]6(C)[C@H]4CC[C@]23C)C1`, the Potency is 5.3 µM (active).
Regarding `Nc1nc(=S)c2[nH]cnc2[nH]1`, the Potency is 4.32 µM (active).
On to `Cc1c2oc3c(C)ccc(C(=O)N[C@@H]4C(=O)N[C@H](C(C)C)C(=O)N5CCC[C@H]5C(=O)N(C)CC(=O)N(C)[C@@H](C(C)C)C(=O)O[C@@H]4C)c3nc-2c(C(=O)N[C@@H]2C(=O)N[C@H](C(C)C)C(=O)N3CCC[C@H]3C(=O)N(C)CC(=O)N(C)[C@@H](C(C)C)C(=O)O[C@@H]2C)c(N)c1=O` (I: T[dV]P[Sar][NMeV] / II: T[dV]P[Sar][NMeV]; ester I:1-I:C, II:1-II:C; linker I:N-II:N via Actinocin(9to1)), for which the Potency is 1.09 µM (active).
Still for that read-out and setting: to `Cn1cnc([N+](=O)[O-])c1Sc1ncnc2nc[nH]c12` belongs 8.63 µM (active).
As for `Cc1ccccc1C(OCCN(C)C)c1ccccc1` (configuration not stated), the “activity change, negative = viability loss” value is 0.4% (inactive).
As for `CN1C(=O)C(Cc2c[nH]c3ccccc23)NC1=S` (configuration not stated), the “activity change, negative = viability loss” value is -3.66% [at 19.5 µM] (inactive).

The record behind these values is PubChem BioAssay AID1345085 (National Center for Advancing Translational Sciences (NCATS), 2018).
